The nature of test [1]: qHTS to identify inhibitors of the type 1 interferon - major histocompatibility complex class I in skeletal muscle: primary screen against the NCATS LOPAC collection (AID 1347405).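 Note: lytic HiBiT luminescence reporting HLA-B protein level.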 Note: potency is the fitted concentration of half-maximal effect. The procedure, abridged:
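Luminescence from HiBiT fused to endogenous HLA-B in CRISPR-engineered human myoblasts served as the read-out. Cells received 4.0 ng/ml IFN-beta plus compound (seven concentrations, 1:4.3 steps, highest 46 uM final) for 24 hrs before lytic detection.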
Background: Quantitative high-throughput screening tests each substance at several concentrations.

A short description of test [2]: qHTS to identify inhibitors of the type 1 interferon - major histocompatibility complex class I in skeletal muscle: primary screen against the NCATS Pharmaceutical Collection (AID 1347407).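 Note: luminescence of HiBiT knocked into endogenous HLA-B as interferon-induced MHC class I level; % is set by controls: 0 for no effect and ±100 for the full control effect.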 The procedure, abridged: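 Cells were seeded with 4 ng/ml IFN-beta, incubated 1 h, then dosed with compounds over eight 1:5 steps up to 46 uM final. After 24 h at 37 C, HiBiT lytic reagent was added and luminescence read after 10 min lysis in the dark.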

The nature of test [3]: qHTS for inhibitors of adenylyl cyclases using a fission yeast platform: a pilot screen against the NCATS LOPAC library (AID 1347410).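 Note: plate controls were DMSO vehicle for no effect and DPI positive control for full effect.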 The procedure, abridged: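 Growth medium went into the plates first, then compounds were pinned (final up to 57 µM), then CHP2027 yeast were added. Plates were incubated overnight (18 h) at 30C in the dark, and GFP was measured by laser scanning cytometry.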

Test [4] deals with Protein phosphatase 1D (Homo sapiens) (UniProt O15297). The test is described as follows: RapidFire Mass Spectrometry qHTS Assay for Modulators of WT P53-Induced Phosphatase 1 (WIP1) (AID 1347424).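 Note: amount of dephosphorylated VEPPL-S-QETFS peptide product formed by WIP1; series mostly up to about 63 µM; plate controls were DMSO wells for no effect and GSK830371 inhibitor control at 10 µM for full effect.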 The procedure, abridged: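 WIP1 (10 nM final) was preincubated 1 h at room temperature with compounds in Tris-HCl pH 7.5, 30 mM MgCl2, TCEP, EGTA, BSA; 2 uM VEPPL-pS-QETFS phosphopeptide was added for 5 min, quenched with formic acid, and dephosphorylated product quantified by RapidFire MS.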
Chain of Protein phosphatase 1D (Homo sapiens) (O15297 whole entry, looked up): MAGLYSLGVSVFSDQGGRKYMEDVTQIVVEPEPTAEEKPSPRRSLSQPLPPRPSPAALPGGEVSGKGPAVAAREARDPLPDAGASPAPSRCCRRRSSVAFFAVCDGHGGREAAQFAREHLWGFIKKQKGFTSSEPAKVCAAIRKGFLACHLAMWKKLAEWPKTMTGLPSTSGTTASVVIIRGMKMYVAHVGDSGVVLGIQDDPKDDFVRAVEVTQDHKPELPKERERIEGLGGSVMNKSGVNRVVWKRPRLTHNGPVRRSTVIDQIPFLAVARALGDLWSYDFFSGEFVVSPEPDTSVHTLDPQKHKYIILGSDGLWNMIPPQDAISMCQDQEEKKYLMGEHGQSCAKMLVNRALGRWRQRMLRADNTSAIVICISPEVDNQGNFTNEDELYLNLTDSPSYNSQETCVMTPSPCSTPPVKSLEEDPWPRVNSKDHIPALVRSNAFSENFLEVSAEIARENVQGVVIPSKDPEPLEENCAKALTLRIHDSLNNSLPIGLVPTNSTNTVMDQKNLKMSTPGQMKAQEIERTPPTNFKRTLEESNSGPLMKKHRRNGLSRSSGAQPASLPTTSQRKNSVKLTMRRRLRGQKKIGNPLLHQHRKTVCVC

For test [5] the target is unchanged. The test is described as follows: Rhodamine-PBP qHTS Assay for Modulators of WT P53-Induced Phosphatase 1 (WIP1) (AID 1347425). Note: % of control where 0% means no effect. The method, boiled down: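 The read-out is the change in Rhodamine-PBP fluorescence (f1 - f0, ex 525/em 598 nm) as Pi is released, read each minute for 11 min. Final reaction: 5 nM WIP1, 10 uM phosphopeptide VEPPL-pS-QETFS, 10 uM Rh-PBP, 50 mM Tris-HCl pH 7.5, 30 mM MgCl2. Compound was preincubated with enzyme for 1 hour at room temperature.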

A short description of test [6]: Validation qHTS assay for inhibitors of Activation Induced Cytidine Deaminase (AID): UDG Counterscreen signal (AID 1347427). Note: 0% is about no effect. The method, boiled down:
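Counterscreen read of UDG activity (2 U/mL, 4/3x) in the FRET deamination format with AID (1 uM, 4/3x), DJC20/DJC23 substrates (250 nM, 4x), 4 h at room temperature. NaOH stop, fluorescence at 560 ex/665 em.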

The target in test [7] is Single-stranded DNA cytosine deaminase (Homo sapiens) (UniProt Q9GZX7). The test is described as follows: Validation qHTS assay for inhibitors of Activation Induced Cytidine Deaminase (AID): AID signal (AID 1347429). Note: % is set by controls: 0 for no effect and ±100 for the full control effect. The procedure, abridged:
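Fluorescence at 540 nm excitation and 590 nm emission reports ssDNA cytosine deamination by AID, with UDG in the same well. Compound-treated reactions ran 4 hr at room temperature with DJC20/DJC23 substrate, followed by 30 min NaOH treatment.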

Test [8] can be described thus: Primary qHTS for inhibitors of La Crosse Virus (LACV) - induced cell death in SH-SY5Y cells (AID 1508616). Note: potency is the fitted concentration of half-maximal effect. The procedure, abridged: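 Protection against LACV-induced cell death is scored in SH-SY5Y cells exposed to compounds and virus (0.01 MOI) for 6 days. Data normalized to virus-infected DMSO wells and virus-free DMSO wells.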
Test [9] concerns the target Calcium and integrin-binding protein 1 (Homo sapiens) (UniProt Q99828). The test is described as follows: Validation qHTS for Identification of Calcium Integrin Binding protein 1 (CIB1) Competitor (AID 1508618). Note: % is set by controls: 0 for no effect and ±100 for the full control effect. The method, boiled down:
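CIB1-GST (1 uM final) incubated 15 min at room temperature with compounds (up to 114 uM), then FITC-labelled alphaIIb peptide (100 nM) added. FP read (Ex 480/Em 540) after 15 min, pH 7.4 buffer containing 5 mM CaCl2.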

Test [10] shares this target. Description: Primary qHTS for Identification of Calcium Integrin Binding Protein 1 (CIB1) Competitor (AID 1508620).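 Note: GST tagged CIB1 binding a fluorescein labelled alphaIIb integrin peptide tracer; top concentration of the series differs between compounds; % is set by controls: 0 for no effect and ±100 for the full control effect.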 The method, boiled down: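 Fluorescence polarization competition: CIB1-GST (1 uM final) preincubated with compound 15 min at room temperature, then FITC-labeled alphaIIb peptide (100 nM final) added for another 15 min. Polarization read at Ex 480/Em 540.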

A short description of test [11]: Primary qHTS for small molecule stabilizers of the endoplasmic reticulum resident proteome: Secreted ER Calcium Modulated Protein (SERCaMP) assay (AID 1508630). Note: % is set by controls: 0 for no effect and ±100 for the full control effect. The method, boiled down:
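GLuc-SERCaMP-expressing SH-SY5Y cells, pretreated 16 h with compound, are challenged with thapsigargin to empty ER calcium stores; after 4 h, coelenterazine is added directly to the medium and luminescence is imaged.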

Test [12] is described as follows: A High-Content qHTS Against Drug Library for the Identification of Small Molecules that Inhibit DYT1 Early Onset Primary Dystonia-Associated Cell Pathology (AID 1645839; calls by dose curve; note: series mostly up to about 46 µM). The method, boiled down: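 Readout: %pathology, the punctate EGFP-TorsinA distribution from imaging, as the primary channel and cell count as the toxicity counterscreen. HEK293 Flp-In cells expressing delE TorsinA were induced with tetracycline and treated with compound for 48 h.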

The next test addresses Papain (Carica papaya) (UniProt P00784). The test is described as follows: Primary qHTS assay for inhibitors of the protease papain (AID 1645873).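 Note: papain turnover of Z-FR-AMC read as the AMC fluorescence gain over 10 min.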 Note: potency is the fitted concentration of half-maximal effect.
Test [13] can be described thus: Primary qHTS for inhibitors of nuclear receptor binding SET domain protein 2 (NSD2) in an isogenic RCH-ACV NSD2 p.E1099K mutant (9B) (AID 1645876). Note: nearly all actives have a fitted effect of over 70% in size. Note: potency is the fitted concentration of half-maximal effect.
The nature of test [14]: Cell Viability qHTS for small molecule stabilizers of the endoplasmic reticulum resident proteome (AID 1508629). To be noted: cell viability counter-screen, 100 nM thapsigargin for final 4 h.
For test [15], the target named is Cytochrome P450 2C9 (Homo sapiens) (UniProt P11712). The test is described as follows: Cytochrome P450 family 2 subfamily C member 9 (CYP2C9) small molecule antagonists: luciferase biochemical (cell-free) qHTS assay (AID 1645842; active = well fitted curve in the direction sought with a large enough effect in the repeat runs; an effect the other way counts as inactive or inconclusive; note: nearly all actives have a fitted effect of over 55% in size; note: potency is the fitted concentration of half-maximal effect). The method, boiled down:
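Luminescence, after 20 min with luciferin detection reagent, reflected CYP2C9 turnover during a 1 h NADPH-driven reaction at 37C. Enzyme-substrate mix contained 0.4% bovine serum albumin and was preincubated with compound 10 min at room temperature.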

Test [16] concerns the target Cytochrome P450 2D6 (Homo sapiens) (UniProt P10635). Description: Cytochrome P450 family 2 subfamily D member 6 (CYP2D6) small molecule antagonists: luciferase biochemical (cell-free) qHTS assay (AID 1645840; active = well fitted curve in the direction sought with a large enough effect in the repeat runs; an effect the other way counts as inactive or inconclusive; note: nearly all actives have a fitted effect of over 55% in size; note: potency is the fitted concentration of half-maximal effect). The procedure, abridged:
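P450-Glo luminescent screen: recombinant CYP2D6 enzyme–proluciferin substrate mix preincubated with compound 10 min at room temperature, then NADPH regeneration added for 1 h at room temperature. Detection reagent added for 20 min; luciferin light read as relative luminescence units.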

Test [17] deals with Cytochrome P450 3A4 (Homo sapiens) (UniProt P08684). The test is described as follows: Cytochrome P450 family 3 subfamily A member 4 (CYP3A4) small molecule antagonists: luciferase qHTS assay (AID 1645841; active = well fitted curve in the direction sought with a large enough effect in the repeat runs; an effect the other way counts as inactive or inconclusive; note: nearly all actives have a fitted effect of over 45% in size). The method, boiled down:
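P450-Glo CYP3A4 enzyme with proluciferin substrate was preincubated with DMSO-dissolved compounds for 10 min at room temperature. NADPH regeneration solution started a 1 h reaction. Detection reagent stopped it, and luminescence was read after 20 min.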

Several values for one entry are separate records, joined by “and”; a condition that tells them apart may be missing. Equal entries are not always repeated. A number with no mark means an inactive call. Results filed as inconclusive are left out. Activity calls are given as the source filed them. Unless noted, calls come from the whole dose curve; as a rule, active = well fitted curve in the direction sought with a large enough effect; inconclusive = small, poorly fitted or top-dose-only effect, or another doubt; inactive = no such curve, though single readings can be large; an effect the other way counts as inactive or inconclusive.

Chain of Single-stranded DNA cytosine deaminase (Homo sapiens) (Q9GZX7 whole entry, looked up): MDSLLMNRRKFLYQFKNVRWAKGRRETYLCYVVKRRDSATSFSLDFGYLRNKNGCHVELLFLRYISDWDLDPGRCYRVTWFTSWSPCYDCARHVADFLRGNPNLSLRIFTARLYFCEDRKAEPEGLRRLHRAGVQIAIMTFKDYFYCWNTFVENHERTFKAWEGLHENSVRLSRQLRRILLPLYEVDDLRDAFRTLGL
Chain of Cytochrome P450 2D6 (Homo sapiens) (P10635 whole entry, looked up): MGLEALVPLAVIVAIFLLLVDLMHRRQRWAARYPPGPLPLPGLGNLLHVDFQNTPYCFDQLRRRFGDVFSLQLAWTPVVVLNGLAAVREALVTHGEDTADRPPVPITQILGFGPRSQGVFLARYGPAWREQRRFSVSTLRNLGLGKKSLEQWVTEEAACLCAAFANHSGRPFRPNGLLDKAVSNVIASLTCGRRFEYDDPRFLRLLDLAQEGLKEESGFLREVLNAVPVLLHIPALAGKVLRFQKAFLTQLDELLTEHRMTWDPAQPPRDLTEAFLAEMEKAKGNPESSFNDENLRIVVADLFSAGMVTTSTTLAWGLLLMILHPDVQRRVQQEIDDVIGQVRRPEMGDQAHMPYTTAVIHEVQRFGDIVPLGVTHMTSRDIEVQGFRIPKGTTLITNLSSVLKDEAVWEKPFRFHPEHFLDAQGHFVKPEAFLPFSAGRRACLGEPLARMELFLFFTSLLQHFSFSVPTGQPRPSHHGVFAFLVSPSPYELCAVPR
Chain of Calcium and integrin-binding protein 1 (Homo sapiens) (Q99828 whole entry, looked up): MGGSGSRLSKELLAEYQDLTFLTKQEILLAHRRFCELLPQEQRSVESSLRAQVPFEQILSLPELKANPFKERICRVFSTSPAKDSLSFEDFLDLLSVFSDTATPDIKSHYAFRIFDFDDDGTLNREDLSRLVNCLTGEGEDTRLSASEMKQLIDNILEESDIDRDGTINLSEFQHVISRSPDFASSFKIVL
Chain of Papain (Carica papaya) (P00784 whole entry, looked up, the tested form may be a part): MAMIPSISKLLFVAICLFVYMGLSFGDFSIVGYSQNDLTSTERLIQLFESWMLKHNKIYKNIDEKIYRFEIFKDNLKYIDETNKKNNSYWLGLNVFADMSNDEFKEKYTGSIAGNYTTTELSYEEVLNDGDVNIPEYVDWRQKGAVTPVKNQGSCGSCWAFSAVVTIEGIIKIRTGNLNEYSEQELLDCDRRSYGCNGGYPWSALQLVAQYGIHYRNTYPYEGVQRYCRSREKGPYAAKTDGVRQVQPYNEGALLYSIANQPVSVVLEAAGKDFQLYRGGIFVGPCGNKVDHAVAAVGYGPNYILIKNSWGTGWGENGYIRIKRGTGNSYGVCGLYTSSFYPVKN
Chain of Cytochrome P450 2C9 (Homo sapiens) (P11712 whole entry, looked up): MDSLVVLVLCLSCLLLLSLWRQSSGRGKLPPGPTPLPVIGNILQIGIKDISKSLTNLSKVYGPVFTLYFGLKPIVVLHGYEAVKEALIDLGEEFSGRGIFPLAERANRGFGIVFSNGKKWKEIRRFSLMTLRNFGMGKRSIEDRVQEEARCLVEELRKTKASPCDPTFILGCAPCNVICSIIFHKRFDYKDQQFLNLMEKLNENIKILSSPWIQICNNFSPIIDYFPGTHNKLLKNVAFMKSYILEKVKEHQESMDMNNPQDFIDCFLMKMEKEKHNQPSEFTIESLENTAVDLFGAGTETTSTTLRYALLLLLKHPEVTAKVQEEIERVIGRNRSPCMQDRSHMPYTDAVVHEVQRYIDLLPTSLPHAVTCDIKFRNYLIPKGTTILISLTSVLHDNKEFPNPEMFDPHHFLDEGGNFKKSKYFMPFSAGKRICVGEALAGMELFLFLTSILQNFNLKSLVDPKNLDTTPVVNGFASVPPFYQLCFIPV
Chain of Cytochrome P450 3A4 (Homo sapiens) (P08684 whole entry, looked up): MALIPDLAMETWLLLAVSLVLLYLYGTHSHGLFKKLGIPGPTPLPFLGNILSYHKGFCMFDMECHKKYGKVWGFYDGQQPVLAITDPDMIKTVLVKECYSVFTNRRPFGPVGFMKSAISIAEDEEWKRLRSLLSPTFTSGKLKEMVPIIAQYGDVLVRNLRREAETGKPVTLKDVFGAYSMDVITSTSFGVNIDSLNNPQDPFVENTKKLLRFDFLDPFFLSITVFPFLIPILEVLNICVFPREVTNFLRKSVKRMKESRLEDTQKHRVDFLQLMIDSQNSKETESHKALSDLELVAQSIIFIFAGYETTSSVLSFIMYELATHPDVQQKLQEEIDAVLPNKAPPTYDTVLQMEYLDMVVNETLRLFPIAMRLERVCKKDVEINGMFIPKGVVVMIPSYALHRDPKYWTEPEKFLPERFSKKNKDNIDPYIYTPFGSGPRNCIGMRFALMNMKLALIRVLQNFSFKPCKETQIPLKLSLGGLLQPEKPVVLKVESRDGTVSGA

Consider `NS(=O)(=O)c1cc2c(cc1Cl)NC(C1CC3C=CC1C3)NS2(=O)=O` (stereo not drawn), for which the Potency result in test [1], in test [2], in [4], in test [7], in [8] and in test [10] was “inactive” each time. Besides, the Potency entry (in test [11]; in [12]; in the test with Papain (Carica papaya); in test [13]) was “inactive” in each case. Also, the result in test [3], in [5], in [6] and in test [9] was inactive.
Regarding `CCCCNc1ccc(C(=O)OCCN(C)C)cc1`, the Potency result in test [1], in [2], in test [4], in test [7], in test [8] and in test [10] was “inactive” throughout. In addition, the Potency entry (in [11]; in [12]; with Papain (Carica papaya); in test [13]) was “inactive” in each case. Further, the result in test [3], in test [5], in test [6] and in test [9] was inactive. The max response in test [14] was 13.7% and 3.85% and 11.6%.
Take `CNCCCN1c2ccccc2CCc2ccccc21`: the Potency entry in [1], in test [2], in test [4], in [7], in [8] and in test [10] was “inactive” in each case. In addition, the Potency entry (in test [15]; with Papain (Carica papaya)) was “inactive” in each case. For the same compound, the compound was called inactive in test [3], in test [5], in test [6] and in test [9].
As to `CC1=C(C)C(=O)C(CCCCC#CCCCC#CCO)=C(C)C1=O`, the Potency entry in test [1], in test [2], in test [4], in test [7], in test [8] and in test [10] was “inactive” throughout. In addition, the Potency result with Papain (Carica papaya) was “inactive”. For the same compound, the call in [3], in [5] and in [9] was inactive. For the same compound, the Potency was 4.9 µM (active) in test [16], 3.09 µM (active) in test [15] and 18.8 µM (active) in test [13].
For the compound `Nc1nc(N)c2nc(-c3ccccc3)c(N)nc2n1`, the Potency result in [1], in test [2], in [4], in test [8], in test [10] and in [11] was “inactive” in each case. Also, the Potency entry in test [12] was “inactive”. Moreover, the outcome in test [3], in test [5], in test [6] and in [9] was inactive. In addition, the results for the Potency (with Papain (Carica papaya); in test [13]) were 1.12 µM (active) and 7.5 µM (active), respectively.
`CCN1CCc2nc(N)oc2CC1`: the Potency entry in test [1], in test [2], in test [4], in test [7], in test [8] and in [10] was “inactive” in each case. In addition, the Potency result in test [11], in test [12], in test [16], in test [15] and in test [13] was “inactive” each time. Besides, the compound was called inactive in test [3] and in test [5].
Consider `CCN(CC)CC(=O)Nc1c(C)cccc1C`, for which the Potency entry in test [1], in test [2], in test [7], in test [8], in test [10] and in test [11] was “inactive” throughout. The Potency result (in test [12]; with Papain (Carica papaya); in test [13]) was “inactive” throughout. Besides, the compound was called inactive in test [3], in [5], in test [6] and in test [9].
As to `NC(=O)c1cn(Cc2c(F)cccc2F)nn1`, the Potency result in [1], in test [2], in test [7], in [8], in test [10] and in test [11] was “inactive” each time. The Potency result (in [12]; in test [16]; in [15]; with Papain (Carica papaya); in test [13]) was “inactive” each time. Further, the call in test [3], in test [5], in [6] and in test [9] was inactive.
Take `Nc1ncn([C@@H]2O[C@H](CO)[C@@H](O)[C@H]2O)c(=O)n1`: the Potency in test [1] is 8.91 µM (active); in test [8], 1.12 µM (active); in test [13], 10.5 µM (active). Also, the Potency entry in [2], in test [7], in test [10], in test [11], in [16] and in test [15] was “inactive” in each case. Besides, the Potency result in the test with Papain (Carica papaya) is “inactive”. The outcome in test [3], in test [5], in test [6], in test [9] and in [17] was inactive.

These data come from PubChem BioAssay (NCATS).
